PrPC TRFRET: inhibitors of human cell surface prion protein PrPC, primary screen, cell-based, TR-FRET; TR-FRET read-out; inhibition, % at 13.8 µM; actives 0.43% (n = 370,000); in the data active = inhibition above about 24%; note: 0% = median of the test wells and 100% = reference compound wells
PrP UTR inh: inhibition of PrP 5' UTR reporter expression; cell-based PrP 5' UTR mRNA reporter, plate reader; inhibition, % (test concentration not listed); actives 0.35% (n = 340,000); AID 488862, 2010; in the data active = inhibition above about 52%; note: 0 = median of the neutral control wells
RecA splice inh: Mtb RecA intein splicing inhibitors, primary screen, biochemical, fluorescence, HTS; Protein RecA (Mycobacterium tuberculosis (strain ATCC 25618 / H37Rv)), P9WHJ3; cell-free RecA intein splicing; inhibition, % (no concentration beside the values); actives 0.75% (n = 290,000); in the data active = inhibition above about 30%;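 note: 0% = vehicle wells and 100% = reference inhibitor control wells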
Target sequence (P9WHJ3 whole entry, looked up, canonical isoform): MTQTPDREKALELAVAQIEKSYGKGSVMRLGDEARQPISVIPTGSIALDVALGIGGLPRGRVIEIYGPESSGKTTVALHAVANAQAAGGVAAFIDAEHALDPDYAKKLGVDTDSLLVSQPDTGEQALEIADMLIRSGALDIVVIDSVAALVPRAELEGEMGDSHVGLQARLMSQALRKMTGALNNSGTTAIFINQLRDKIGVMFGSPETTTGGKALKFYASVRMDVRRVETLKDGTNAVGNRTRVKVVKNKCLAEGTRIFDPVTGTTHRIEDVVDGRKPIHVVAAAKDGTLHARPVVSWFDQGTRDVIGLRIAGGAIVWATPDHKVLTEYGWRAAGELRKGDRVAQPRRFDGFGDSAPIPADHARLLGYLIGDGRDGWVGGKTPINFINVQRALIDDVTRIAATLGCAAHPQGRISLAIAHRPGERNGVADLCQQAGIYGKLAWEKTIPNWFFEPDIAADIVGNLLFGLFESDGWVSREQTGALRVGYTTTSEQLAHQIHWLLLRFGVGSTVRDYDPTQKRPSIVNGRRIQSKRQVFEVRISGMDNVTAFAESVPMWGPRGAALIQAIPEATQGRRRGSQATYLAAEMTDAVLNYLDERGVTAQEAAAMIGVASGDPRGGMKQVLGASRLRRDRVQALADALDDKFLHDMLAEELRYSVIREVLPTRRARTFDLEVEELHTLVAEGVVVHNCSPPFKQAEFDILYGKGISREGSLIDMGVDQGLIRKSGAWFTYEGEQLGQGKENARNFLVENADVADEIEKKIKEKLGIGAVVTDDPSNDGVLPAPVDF
PfHsp40 rescue: rescue of yeast from PfHsp40 toxicity, primary screen, S. cerevisiae, ATP luminescence; S. cerevisiae expressing PfHsp40, growth rescue; growth rescue, % at 12.5 µM; actives 0.68% (n = 340,000); AID 504582, 2011; in the data active = growth rescue above about 28%, passing the limit was not always enough;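 note: yeast W303a lacking pdr1 and pdr3 grown in galactose medium; growth measured after three days at 30 °C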
SSB-PriA inh: inhibitors of Klebsiella pneumoniae PriA binding to SSB C-terminal tail, primary screen, biochemical, AlphaScreen | AlphaScreen SSBct-PriA binding, biotinylated peptide | actives 0.6% (n = 430,000) | AID 1272365, 2023 | PriA–SSB C-terminal tail interaction (Klebsiella pneumoniae) | inhibition, % at 33 µM; in the data active = inhibition mostly above about 37%, no sharp cut-off; inactive = mostly below about 20%;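 note: plate controls were negative control peptide for no effect and reference peptide for full effect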
BJeLR viability: MLPCN primary cell-based screen for lethality selective to Ras in HRASV12 cells. BJeLR (HRASV12) viability, CellTiter-Glo ATP luminescence, 48 h. inhibition, % (concentration not given with the values). actives 0.17% (n = 300,000); in the data active = inhibition above about 50%
* = called active by the depositor; . = no result shown; ! = not active in a repeat. Shown are actives, neighbours in structure and some others; about 1.9% of the full set was active somewhere.

SMILES | PrPC TRFRET | PrP UTR inh | RecA splice inh | PfHsp40 rescue | SSB-PriA inh | BJeLR viability
COCC(C)NC(=O)CSc1nc2cc(S(=O)(=O)N3CCCCC3)ccc2o1 (stereo not drawn) | -3 | -15 | . | -1 | 10 | .
CNC[C@H](CC1CCCCC1)NC[C@H](Cc1ccccc1)NCCC12CC3CC(CC(C3)C1)C2 | -3 | 5 | 19 | 0 | 12 | 69*
Fc1cc(-c2ccncc2)c2ncccc2c1 | . | . | . | . | 34 | .
CC1CCN(C(=O)CCCNS(=O)(=O)c2ccc(Cl)cc2)CC1 | . | . | . | . | 2 | .
Cc1ccc(Nc2ccc(NC(=O)Cc3ccccc3)cc2)nn1 | . | . | . | . | -2 | .
O=C(c1cc(Br)cs1)N1CCC2(CC1)OCCS2 | . | . | . | . | 1 | .
O=c1cc(-c2c(O)c3ccccc3n(Cc3ccccc3)c2=O)[nH][nH]1 | -6 | -17 | 4 | 155* | 8 | -10
O=C(O)c1ccc(=O)[nH]n1 | . | . | . | . | 41* | .
Oc1c(Cl)cc(Cl)cc1C=NNC(=S)NC1CC2C=CC1C2 (stereo not drawn) | . | . | . | . | -1 | .
CCN1CCN(C(c2ccc(C(F)(F)F)cc2)c2ccc3cccnc3c2O)CC1 (stereo not drawn) | 8 | 4 | 21 | 60* | 44 | 23
COc1ccc(CNc2ccncc2)c(OC)c1OC | 2 | -7 | . | 0 | 5 | .
COc1ccc(C=NNC(=O)c2cc(-c3cccc(C)c3)nc3ccccc23)cc1O | . | . | . | . | -6 | .
CN1C(=O)N(CC(=O)Nc2nc(-c3ccccn3)cs2)C(=O)C12CCCCC2 | . | . | . | . | 101* | .
CCCCCCN1N=C(C)C(C(=O)c2ccc(Cl)cc2)C1=O (stereo not drawn) | 5 | -10 | 5 | 519* | 12 | 1
CC(C)C(C)NC(=O)CSc1ccc(S(=O)(=O)N2CCOCC2)cn1 (stereo not drawn) | 5 | -17 | . | 1 | 0 | .
O=C(Nc1ccccc1)c1sccc1Oc1ccc([N+](=O)[O-])cc1F | -6 | -13 | 17 | 3 | 44* | 9
COc1ccc(NC(=O)/C(C#N)=C/c2ncc([N+](=O)[O-])n2C)c(OC)c1 | -2 | -14 | 37* | 0 | 0 | -5
COc1cc([C@@H]2c3cc4c(cc3[C@@H](NC3CCN(Cc5ccccc5)CC3)[C@H]3COC(=O)[C@H]23)OCO4)cc(OC)c1O | . | . | -5 | . | . | 86*
COC(=O)c1sc(-c2cccs2)cc1NC(=O)/C=C/C(=O)O | -41 | -16 | 42* | -1 | -14 | 3
CCCCCCC(Cl)(Cn1ccnc1)c1ccccc1 (stereo not drawn) | 12 | -12 | 2 | 255* | 3 | -3
Cc1cc(NC(=O)c2cccc3ccccc23)n(-c2nc3c(cnn3-c3ccc(F)cc3)c(=O)[nH]2)n1 | . | . | . | . | 43* | .
COc1ccc(CCNC(=O)COC(=O)c2ccc([N+](=O)[O-])o2)cc1 | -14 | -21 | . | 123* | -2 | .
Cc1cccc(CC(=O)Nc2ccc3c(c2)CC(=O)N3)c1 | . | . | . | . | 5 | .
C/C(=N/NC(=O)c1cc2ccccc2cc1O)c1ccco1 | 2 | -51 | . | 77* | . | 7
CC1(C)Cc2ccccc2C(NN=Cc2ccc([N+](=O)[O-])cc2)=N1 | . | . | . | . | 3 | .
SMILES | PrPC TRFRET | PrP UTR inh | RecA splice inh | PfHsp40 rescue | SSB-PriA inh | BJeLR viability
Oc1cc(Nc2ccncc2)cc2cccnc12 | -20 | -11 | . | 0 | 104* | .
CN(C)c1ccc(/C=C/C=C/c2sc3ccccc3[n+]2C)cc1 | -52 | -28 | 1 | 126* | 40* | 59*
On1ccccc1=S | 42* | -37 | . | 382* | -14 | .
Cc1cccc(Oc2nc(-c3ccccn3)nc3ccccc23)c1 | 2 | -71 | 6 | 195* | -1 | 4
COc1cccc(-c2nnc3ccc(OCCNC(=O)c4c(OC)cccc4OC)nn23)c1 | . | . | . | . | -11 | .
CSc1cccc2cccnc12 | . | . | . | . | 75* | .
CCCCc1ccc(S(=O)(=O)c2cnc(SCC(=O)Nc3ccc(OC)cc3)[nH]c2=O)cc1 | . | . | . | . | -19 | .
CCCCCCCCC[n+]1cccc2c3ccccc3ccc21 | . | 1 | 1 | 1 | -28 | 10
Cc1ccc(SCc2ccc(C(=O)Nc3cc(C)on3)o2)cc1 | . | . | . | . | -9 | .
O=C(O)c1[nH]c2ccc([N+](=O)[O-])cc2c1-c1ccccc1 | -5 | -1 | 1 | 1 | 0 | -4
Cc1ccc(NC(=S)NC(=O)c2sc3ccccc3c2Cl)c(C(=O)O)c1 | . | . | 3 | . | . | -1
CC(=O)NCCc1c(C)n(Cc2ccccc2)c2ccccc12 | 10 | -20 | . | 64* | 11 | 2
Cc1noc(C)c1COc1ccc(C(=O)OC(C)C(=O)Nc2ccc(N3CCOCC3)cc2)cc1 (stereo not drawn) | 1 | -7 | 2 | 67* | -2 | 4
Cc1ccc(Nc2c(-c3ccc(N4CCOCC4)cc3)nc3ncccn23)cc1C | -4 | 0 | -2 | 0 | 0 | -11
CCN(CC)CCn1c(O)c(N=O)c2ccccc21 | -8 | 0 | -2 | -1 | -6 | 1
COc1ccc(-c2sc3ccccc3c2C#CCO)cc1 | -10 | -12 | -5 | 31* | -29 | -7
CCOc1ccc(-n2nnnc2SC(C)C(=O)Nc2ccccc2C#N)cc1 (stereo not drawn) | . | . | . | . | -25 | .
CCOC(=O)c1c(C)[nH]c(C2=NNC(=Nc3ccccc3OC)SC2)c1C | -3 | -93 | 4 | 0 | 54* | -7
OCCc1ccc(O)cc1 | 6 | -25 | . | -1 | 1 | .
COP(=O)(OC)c1nc(-c2ccccc2)oc1NCc1ccccc1 | 7 | -16 | 2 | -1 | 18 | 5
O=C(c1ncc(-c2ccccc2)o1)N1CCN(c2ncccn2)CC1 | . | . | . | . | -6 | .
Cc1ccc(-c2[nH]c3ccccc3c2SCCNC(=O)c2ccc(Br)o2)cc1 | . | . | . | . | 2 | .
COc1cc(/C=C2/C(=O)N(c3ccc(Br)cc3)N=C2C)cc(OC)c1OC | . | -16 | 63* | 1 | -6 | 25
S=C(NCCCc1ccccc1)Nc1ccccc1Cl | 2 | -16 | 12 | 223* | -28 | -10
C=CCNc1nnc(C(C)(C)C)c(=O)[nH]1 | . | . | . | . | -1 | .
O=C(NCc1ccc(N2CCCC2=O)cc1)c1cn(C[C@H](O)c2ccccc2F)nn1 | . | . | . | . | -10 | .
O=C(CNC(=O)C1COc2ccccc2O1)NN=Cc1ccccc1Cl (stereo not drawn) | . | . | . | . | -4 | .

Source: PubChem BioAssay
